An excerpt weighted towards active compounds, which were near 1.5% of everything screened.
MRP reversal: reverses drug resistance mediated by MRP | H69AR cells + 2 uM doxorubicin, CellTiter-Glo, 72 h | differential viability (reversal), % at 10 µM | 85,000 tested, 0.04% active | AID 602;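 active = viability drop by adding the cancer drug above about 55%, with treated viability meeting a 40% cutoff, limit read from the data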;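 note: viability without doxorubicin minus viability with 2 µM doxorubicin for each compound; larger differential means the compound sensitizes cells more to doxorubicin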
MRP-1 activ: activators of MRP-1; H69AR cells + doxorubicin, viability rescue, CellTiter-Glo; viability increase, % at 10 µM; 140,000 tested, 0.61% active; AID 799;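 active = viability gain under doxorubicin at or above a set limit, the compound median plus 3 SD, cut at about 4.7% in these data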;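 note: MRP-1 overexpressing cells given doxorubicin 25 µM after compound pretreatment; 18-22 h compound pretreatment then 72 h with doxorubicin before readout; 0% = doxorubicin-only wells and 100% = vehicle-treated cells without doxorubicin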
hDAT+cocaine: changed human dopamine transporter uptake under cocaine IC80 | B-score at 10 µM | 110,000 tested, 1.3% active | LLC-PK1 hDAT cells, [14C]-dopamine uptake with cocaine IC80; actives deviate in either direction | AID 449768;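 active = Z score or B-score, a plate-position-corrected score, falls beyond the plate's 99.7% confidence bounds, in either direction; inactive = both scores lie inside the 99.7% bounds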;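 note: scored against the spread of the other compound wells on the same plate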
Target sequence (Q01959 whole entry, looked up): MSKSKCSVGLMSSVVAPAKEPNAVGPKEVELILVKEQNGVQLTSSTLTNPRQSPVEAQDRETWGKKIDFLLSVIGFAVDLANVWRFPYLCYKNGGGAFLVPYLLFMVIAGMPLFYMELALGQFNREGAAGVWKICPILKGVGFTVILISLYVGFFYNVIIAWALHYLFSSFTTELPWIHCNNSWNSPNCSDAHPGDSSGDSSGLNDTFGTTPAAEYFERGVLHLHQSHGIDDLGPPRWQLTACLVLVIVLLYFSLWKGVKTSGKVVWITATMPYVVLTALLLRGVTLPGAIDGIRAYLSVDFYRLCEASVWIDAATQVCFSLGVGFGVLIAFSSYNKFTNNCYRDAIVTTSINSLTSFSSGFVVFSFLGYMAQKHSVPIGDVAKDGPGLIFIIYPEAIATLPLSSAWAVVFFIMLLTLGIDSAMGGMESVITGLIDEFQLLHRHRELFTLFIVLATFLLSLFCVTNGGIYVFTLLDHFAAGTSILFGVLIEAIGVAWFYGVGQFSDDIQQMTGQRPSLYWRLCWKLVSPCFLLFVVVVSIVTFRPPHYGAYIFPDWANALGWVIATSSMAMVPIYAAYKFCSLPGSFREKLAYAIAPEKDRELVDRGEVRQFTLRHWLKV
The depositor's hits bear a star; · = not tested or not shown; ! = not confirmed by another sample.

SMILES	MRP reversal	MRP-1 activ	hDAT+cocaine
Cc1nn(-c2ccccc2)c(=S)c2ccccc12	·	1	·
COc1ccc(OC)c(N(CC(=O)Nc2cccnc2)S(=O)(=O)c2ccccc2)c1	-10	-1	0.39
COc1cccc(C2CC(c3ccc(Cl)cc3)Nc3nc(N)nn32)c1 (centres undefined)	8	4	-0.2
CC(NC(=S)Nc1ccc(Cl)cc1Cl)C(c1cccs1)N1CCCC1 (centres undefined)	·	-5	·
CCC1(C)C(Nc2c(C)cccc2C)=NC(=S)N1c1ccc(NC(C)=O)cc1 (centres undefined)	·	2	·
COc1ccc(OC)c(-c2csc(NC(=O)C3c4ccccc4Oc4ccccc43)n2)c1	·	9.4*	·
CC(C)(C)OC(=O)N1CC=C2C(C#N)=C(N)C(C#N)(C#N)[C@H](c3cccnc3)[C@H]2C1	·	-4	-0.051
CC1(C(=O)OCC(=O)N2c3ccccc3Sc3ccccc32)CC1(Cl)Cl (centres undefined)	·	0	·
COC/C=C/C1=CC2=CC(=O)C(C)(O)C(=O)C2=CO1 (centres undefined)	·	·	-0.34
Cc1[nH]n2c(=O)c3c(nc2c1-c1ccccc1)CCC3	-35	-2	-0.12
Cc1ccc(S(=O)(=O)N/N=C\c2cn(-c3ccccc3)nc2-c2ccccc2)cc1	·	6.2*	1.3
Cc1cccnc1Nc1nc(-c2ccc(O)c(O)c2)cs1	-19	-6	4.6*
Cc1ccccc1-c1nc2cc(Cl)ccc2o1	5	-4	-1.5
Cc1ccc(Oc2nnc(-c3cccs3)c3ccccc23)cc1C	·	3	·
CCNC(=S)N/N=C/c1ccc(OCC(=O)Nc2ccc(OC)cc2)c(OC)c1	·	-2	·
Cc1cc(C)cc(NC(=O)CSc2nnc(Cc3cccn3C)n2-c2ccc(F)cc2)c1	-3	-3	2.6*
COc1cccc(/C=N/NC(=O)C(=O)N2CCCC2)c1OC	·	-2	·
CCC(C)c1ccc(O)c(NC(=O)c2ncn[nH]2)c1 (centres undefined)	10	5.3*	-0.41
Cc1nc(NC(=S)NC(=O)c2cccs2)sc1C(=O)N(C)C	·	7.2*	0.25
CCn1c(=O)c(C(=O)NCc2cccnc2)c(O)c2ccccc21	-10	0	-8.4*
COc1cc(/C=C2/N=C(c3ccccc3)OC2=O)c(F)cc1OCc1ccccc1	·	·	0.16
COCCNC(=O)c1c(CSc2ccccc2)noc1C(=O)NCc1ccccc1	·	·	0.46
CCOC(=O)Cn1c(CN(Cc2ccccc2)Cc2ccccc2)nc2c1c(=O)n(C)c(=O)n2C	-5	-2	3.8*
Cc1ccc(OCc2nnc(SCC(=O)N3c4ccccc4Sc4ccc(Cl)cc43)o2)cc1	·	11*	·
CCN(C(=O)c1cnc(N2CCN(c3ncccn3)CC2)c2ccccc12)c1cccc(Cl)c1	-40	-2	2.2*!
SMILES	MRP reversal	MRP-1 activ	hDAT+cocaine
O=C(NCc1ccccn1)C1CC(c2ccc(Cl)c(Cl)c2)=NO1 (centres undefined)	8	-2	-0.52
COc1ccccc1CNC(=O)COC(=O)Cc1ccc(Cl)cc1	·	-1	·
Cc1ccc(-c2nn(-c3ccccc3)cc2/C=N/NS(=O)(=O)c2ccccc2)cc1	·	3	1.2
COc1cccc(Nc2nc(-c3sc(N)nc3C)cs2)c1	-12	-3	2.2*
COc1cc(OC)cc(-c2nc3ccccc3s2)c1	-13	-2	-0.41
COC(=O)c1sccc1NC(=O)c1cc(OC)cc(OC)c1	-2	-7	-8*
Cc1ccc(OCC(=O)N2CCN(c3nnc(-c4ccccc4)c4ccccc34)CC2)cc1	-2	-1	3*
CC(=O)N1CCN=C1SCc1ccc(Br)cc1	10	9.4*	0.5
C=CCNC(=S)N1CCN(c2ccc([N+](=O)[O-])cc2)CC1	·	0	·
C#C[C@]1(O)CC[C@H]2[C@@H]3[C@H](C)CC4=C(CCC(=O)C4)[C@H]3CC[C@@]21C	·	·	-0.13
N#CC1=C(N)C(C#N)(C#N)[C@H](c2ccncc2)[C@H]2CN(C(=O)OCc3ccccc3)CC=C12	·	-2	2.8*
COC(=O)c1ccc(OC(=O)c2ccco2)cc1	-3	1	-7.5*
CCCn1c(/N=C/c2cc(OC)ccc2O)nc2ccccc21	-45	-4	0.22
Cc1cccc(N(CC(=O)N/N=C/c2cc([N+](=O)[O-])ccc2Cl)S(C)(=O)=O)c1C	·	-4	0.4
C=CCNC(=O)/C(C#N)=C\c1cc(Cl)c(O)c(OCC)c1	·	-4	·
O=C(O)CCC(=O)Nc1nnc(C(F)(F)F)s1	4	0	0.0015
O=C(c1ccc(Br)o1)N1CCN(c2ccccn2)CC1	-9	0	2.4*
Cc1ccc(C(=O)CSc2nnc(COc3cccc4cccnc34)o2)cc1	3	-3	1.6
